AHR activator: AHR activators, primary screen, cell-based, luminescence, luciferase reporter, human; Aryl hydrocarbon receptor (Homo sapiens), P35869; AHR-responsive luciferase reporter cells; activation, % at 5 µM; actives 2.5% (n = 320,000); in the data active = activation above about 47%;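 note: 0% = vehicle wells and 100% = reference agonist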
Target sequence (P35869 whole entry, looked up): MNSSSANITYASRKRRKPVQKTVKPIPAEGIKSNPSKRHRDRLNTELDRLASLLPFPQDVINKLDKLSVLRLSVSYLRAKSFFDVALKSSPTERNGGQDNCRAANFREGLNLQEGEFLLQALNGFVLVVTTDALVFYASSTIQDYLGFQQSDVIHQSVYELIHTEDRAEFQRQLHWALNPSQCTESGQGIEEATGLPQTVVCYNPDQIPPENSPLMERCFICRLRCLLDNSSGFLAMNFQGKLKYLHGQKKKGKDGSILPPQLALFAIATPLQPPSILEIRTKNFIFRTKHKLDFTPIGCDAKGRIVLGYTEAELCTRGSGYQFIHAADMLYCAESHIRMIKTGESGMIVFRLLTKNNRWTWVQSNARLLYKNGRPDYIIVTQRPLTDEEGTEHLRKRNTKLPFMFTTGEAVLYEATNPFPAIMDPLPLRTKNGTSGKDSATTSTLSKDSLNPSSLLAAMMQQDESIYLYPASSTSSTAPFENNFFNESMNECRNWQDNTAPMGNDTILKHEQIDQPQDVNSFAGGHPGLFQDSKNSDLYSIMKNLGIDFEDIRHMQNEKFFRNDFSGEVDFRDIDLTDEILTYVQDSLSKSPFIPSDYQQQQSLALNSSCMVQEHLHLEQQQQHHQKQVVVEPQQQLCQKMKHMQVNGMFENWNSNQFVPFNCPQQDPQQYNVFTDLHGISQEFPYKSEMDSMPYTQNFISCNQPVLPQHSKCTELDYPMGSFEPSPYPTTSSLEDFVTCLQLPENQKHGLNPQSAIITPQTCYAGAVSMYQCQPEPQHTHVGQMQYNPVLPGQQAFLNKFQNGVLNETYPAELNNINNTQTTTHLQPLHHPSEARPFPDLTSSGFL
HSF1 inh: HSF1 inhibitors in luciferase reporter cells, primary screen, cell-based, NIH3T3, luminescence; activity change, negative = inhibition, % at 7.5 µM (by protocol); NIH3T3-HGL HSE-luciferase, MG132-induced, luminescence 8 h; hits give low values; actives 0.77% (n = 300,000);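 active = more than half of replicate wells show activity change below -50%, luminescence cut by over half; inconclusive = some wells, but at most half, below -50%; inactive = no replicate well below -50%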;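 note: luciferase reports HSF-1 transcriptional activity via heat shock element; 0% = median of DMSO wells and -100% = zero luminescence signal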
HSF1 activator: HSF-1 activators, primary screen, NIH3T3-HGL cells, MG132 stress, luminescence, single point; actives 1.7% (n = 300,000); activation, % at 9 µM; NIH3T3-HGL HSF-1 luciferase reporter, 8 h; 100% = twice DMSO control signal; AID 504408, 2011;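 active = mean replicate activation of at least 50% with a set share of replicates each reaching 50%; inconclusive = only one of those two conditions met; inactive = mean below 50% and too few replicates reaching it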;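 note: 0% = median of the neutral control wells and 100% = twice that signal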
GAA850 FXN act: FXN promoter activators, primary screen, cell-based, luciferase luminescence, HEK293 lucGAA850; HEK293 lucGAA850 FXN promoter luciferase reporter, 24 h; percent of 10 µM SAHA response; activation, % at 6 µM; actives 0.56% (n = 360,000); AID 540364, 2011;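 active = activation above the average of all compounds screened plus 3 SD, cutoff fixed separately per campaign, cut at about 7.5% in these data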;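 note: 0% = DMSO wells and 100% = 10 µM SAHA wells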
Numbers without * were called inactive; u = inconclusive; x = no result given. Most compounds without a hit are left out; they make up all but 4.6% or so of the library.

SMILES	AHR activator	HSF1 inh	HSF1 activator	GAA850 FXN act
O=c1c(Cl)c(Cl)cnn1-c1ccccc1	x	-96*	-96	-7
CCCCCCCCOc1ccc(C2OC34CCCCC3C(C#N)(C#N)C2(C#N)C(=N)O4)cc1 (configuration not stated)	8	5	2	1
CCN(C(=O)CN1C(=O)S/C(=C\C=C\c2ccccc2)C1=O)C1CCS(=O)(=O)C1 (configuration not stated)	-2	67	86*	6
C[C@@H](C(=O)Nc1nc2ccccc2s1)N1C(=O)C2CC=CCC2C1=O (some centres not stated)	5	2	4	1
O=C(CN1CCOCC1)N/N=C/C(Br)=C\c1ccccc1	3	11	31	3
O=C(NCCN1CCOCC1)c1cccn2c(=O)c3c4c(sc3nc12)CCCC4	54*	-6	-7	x
COc1cc(NS(=O)(=O)c2ccc(Nc3nc(-c4cccc([N+](=O)[O-])c4)cs3)cc2)nc(OC)n1	-1	-9	6	-1
CC1CCN(c2ccc(C(=O)NCc3cccs3)cn2)CC1	-1	39	52*	2
CC(C)CNS(=O)(=O)c1ccc(CCC(=O)N2CCOCC2)cc1	-1	-73*	-80	-1
NC(=O)c1c(NC(=O)c2ccc(F)cc2Cl)sc2c1CCC2	56*	-18	-1	5
COc1cc2c(OC(C)=O)c3c(c(-c4ccc5c(c4)OCO5)c2cc1OC)C(=O)OC3	-1	-12	-12	1
Nc1ccc2nc(SCc3ccccc3F)sc2c1	26	21	29	1
O=C(Nc1nncs1)c1ccc2c(c1)OCO2	65*	-3	2	1
O=C(NCCN1CCN(c2ccccc2)CC1)c1cccn2c(=O)c3cc(Cl)ccc3nc12	94*	-6	9	0
COc1ccc(N(CC(=O)Nc2ccc3c(c2)OCO3)S(=O)(=O)c2ccccc2)cc1	42	3	4	2
Cc1ccsc1C(=O)Nc1nc2ccccc2[nH]1	111*	28	43	0
CCCCCN(C(=O)CCC(=O)OCC(=O)N(CC)c1ccccc1)c1c(N)n(CCCC)c(=O)[nH]c1=O	4	25	58*	-1
CCSc1nc2c(c(=O)n(C)c(=O)n2C)n1Cc1ccc(Cl)cc1	-2	5	18	1
COC(=O)c1ccccc1NC(=O)c1ccnn1C	0	-6	-9	2
Cc1cc(Cl)ccc1C(=O)C1CCCN(C(=O)c2cnsn2)C1 (configuration not stated)	2	16	51*	1
CCOc1ccc(Nc2ncnc3c2cnn3Cc2ccccc2)cc1	7	-6	3	0
CC1=C(C(=O)Nc2ccc(C)cc2C)C(c2cccs2)NC(=S)N1 (configuration not stated)	3	-6	-3	3
Cc1ccc(C#N)c(SCc2cccc(Br)c2)n1	-1	9	3	2
Cc1c(NC2=CC(=O)CC(C)(C)C2)ccc([N+](=O)[O-])c1C	23	-2	-11	1
Cc1ccc(Cl)cc1Nc1nc(-c2sc(NC(=O)c3ccccc3)nc2C)cs1	36	9	10	x
SMILES	AHR activator	HSF1 inh	HSF1 activator	GAA850 FXN act
Cc1ccnc(NC(=O)c2cc3cc(F)ccc3s2)c1	13	32	72*	4
Cn1c(C(=O)NN)cc2cc(OCc3ccccc3)ccc21	6	-84*	-86	0
[O-][n+]1c2cc(C(F)(F)F)ccc2c2n1CCN=C2c1ccc(Cl)cc1	63*	-1	-24	2
COc1ccc(NC(=O)c2cc3ccccc3o2)cc1	34	33	55*	7
CCOc1ccc2ncc(S(=O)(=O)c3ccc(C)cc3)c(N3CCC4(CC3)OCCO4)c2c1	34	41	104*	-2
O=C(Nc1nnc(S(=O)(=O)N2CCCC2)s1)c1ccccc1Cl	4	-1	-3	1
Clc1ccc(/C=N/Nc2nnc(Cl)c3ccccc23)cc1	28	85	121*	3
Cn1cccc1/C=C(/C#N)C(N)=S	-3	3	15	-1
CC1=NCCN1S(=O)(=O)c1cc(Cl)ccc1Cl	1	0	6	2
CCCSc1nnc2n(C)c(=O)c3c4c(sc3n12)CCC4	78*	7	11	3
Cc1oc(/C=N/NC(=O)CC2(C)OCCO2)cc1Br	15	-53*	-62	1
CCOC(=O)c1c(NC(C)=O)sc2c1CCC(C=O)=C2Sc1ccccc1	3	31	u	3
C=CCNC(=S)N/N=C/c1ccc(-c2ccc(OC)cc2)o1	64*	28	40	2
O=c1[nH]ccc2c([N+](=O)[O-])cccc12	0	-9	0	0
CSc1nsc(N/N=C/c2ccccc2)c1C#N	60*	-11	-11	2
O=C1c2cccc3cccc(c23)C(=O)N1c1ccccc1Cl	7	10	u	4
Cc1ccc(-c2cc(-c3ccccc3)nc(NN)n2)cc1	66*	0	1	0
Cc1cc2c3c(c1)C(C)CC(C)(C)N3C(=O)C2=O (configuration not stated)	1	1	20	-1
CC(=O)Nc1nc(CC(=O)c2ccccc2)cs1	58*	-26	-42	2
CCCCNc1nc(Nc2ccc(C)c(Cl)c2)c2cnn(C)c2n1	79*	14	65*	0
CC(C)(C)NC[C@H](O)COc1nsnc1N1CCOCC1	-3	-4	10	0
COc1cccc(N(CC(=O)Nc2cccnc2)S(C)(=O)=O)c1	3	-81*	-85	0
COc1ccc(NC(=S)/N=C(\N)Nc2nc(C)c3ccc(C)cc3n2)cc1	55*	-15	-25	0
CCOC(=O)CNC(=O)CSc1nc(-c2cccc(C)c2)ns1	1	19	12	0
Cc1ccc(-c2nnc(Cc3ccc(Cl)cc3)o2)cc1	-1	20	24	0
COc1ccc(-c2oc3ccc(-c4ccc5c(c4)OCO5)cc3c2C#CC2(O)CCCCC2)cc1	7	-7	-2	0
Cc1ccc(-c2cc(-c3ccco3)c3c(N)c(C(=O)NN)oc3n2)cc1	42	0	-6	3
Cc1ccc(N=CC2=C(O)CC(c3ccco3)CC2=O)cc1 (configuration not stated)	-1	63	72*	2
COC(=O)c1cc(Br)c(=O)n(CCN2CCOCC2)c1	-2	-3	3	-2
COc1ccc(C)c2sc(=NC(=O)c3ccc(C(C)=O)cc3)n(C)c12	23	-18	-22	6
